Data as given in the supplement of paper PMC3484114.
“And” between values parts separate entries of the source, which are not always exact repeats. Equal entries are not always repeated. ± gives the standard deviation.

These molecules were tested on OVCAR-3-derived ovarian cancer stem-like cells (spheroids) (assay: cell growth relative to untreated control; higher = more growth (less inhibition)). Conditions: 2.29 µM; 96 h.
Summary of the method: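 After trypsin dissociation, OVCAR-3 spheroid-derived stem-like cells were placed in ultra-low attachment 96-well plates at 50,000 cells/mL in stem cell medium and preincubated for 24 h. Treatment at 2.29 uM followed for 96 h at 37°C, 5% CO2, with 4 replicate wells per compound. A 4 h TOX8 resazurin fluorescence read (ex 560/em 590 nm) gave viability, from which percent growth relative to untreated wells was derived after blank subtraction and Grubbs outlier removal.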

O=C1Nc2ccc(Br)cc2/C1=C\C(=O)c1ccccc1 and O=C(c1ccccc1)C(c1ccccc1)C1(O)C(=O)Nc2c(Cl)cc(Cl)cc21 (centres undefined) are within error of each other in cell growth: 96.9 ± 11% for the first, 114 ± 29% for the second.

CC(=O)NC(CC(C)C)C(=O)NC(Cc1ccccc1)C(=O)CCl (centres undefined) and CC(=O)NC1C(OCc2ccccc2)OC(CO)C(O)C1OC(C)C(=O)NC(C(=O)NC(CCC(=O)NCCCCNc1c2ccccc2nc2cccc([N+](=O)[O-])c12)C(N)=O)C(C)C (centres undefined) are within error of each other in cell growth: 88.6 ± 12% for the first, 105 ± 21% for the second.

Nc1nc(=S)c2ncn([C@@H]3C[C@H](O)[C@@H](CO)O3)c2[nH]1 and Nc1ncnc2c([C@@H]3O[C@H](CO)[C@@H](O)[C@H]3O)c[nH]c12 are within error of each other in cell growth: 110 ± 13% for the first, 127 ± 35% for the second.

CN(CO)c1nc(N(C)CO)nc(N(C)CO)n1 and CCCCCCCCCc1c(Cl)nc(Cl)nc1Cl are within error of each other in cell growth: 83.5 ± 18% for the first, 113 ± 24% for the second.

Compared with COc1ccc(CCN(C)CCCC(C#N)(c2ccc(OC)c(OC)c2)C(C)C)cc1OC (centres undefined), COc1cc(OC)c(OC)cc1/C=C/c1ccnc2ccccc12 is lower in cell growth: 115 ± 16% for the first, 75.8 ± 10% for the second.

Cc1ccc(C2NC(=O)c3ccccc3N2)s1 (centres undefined) and Cc1cc(-c2nc3ccccc3s2)ccc1N are within error of each other in cell growth: 60.4 ± 16% for the first, 73.6 ± 9% for the second.

CC(C)c1cccc(O)c(=O)c1 and COC1(O)C(=O)c2ccccc2OC1(OC)c1ccccc1 (centres undefined) are within error of each other in cell growth: 91.8 ± 19% for the first, 118 ± 26% for the second.

O/N=C(\CC(O)(C(F)(F)F)C(F)(F)F)c1cccc(Cl)c1 and N#CC1CC(c2ccccc2)Nc2cc(Cl)ccc2N1 (centres undefined) are within error of each other in cell growth: 87.8 ± 16% for the first, 80.4 ± 20% for the second.

O=C1C(CN2CCCCC2)CCCC1CN1CCCCC1 (centres undefined) and C1CN(c2nnc(N3CCC3)nn2)C1 are within error of each other in cell growth: 62.5 ± 28% for the first, 104 ± 18% for the second.

Compared with Oc1cc(-n2cccn2)c(O)cc1-n1cccn1, C/C(NNC(=O)c1ccccc1O)=C1\C=Nc2ccccc2S1 is lower in cell growth: 103 ± 13% for the first, 16 ± 5.3% for the second.

C[C@]12C=CC(=O)C=C1[C@@H](F)C[C@H]1[C@@H]3CC[C@](O)(C(=O)CO)[C@@]3(C)C[C@H](O)[C@@]12F and CN(C)c1ccc2c(SCC(=O)OCC(=O)[C@@]3(O)CC[C@H]4[C@@H]5CCC6=CC(=O)C=C[C@]6(C)[C@H]5C(=O)C[C@@]43C)c3ccc(N(C)C)cc3nc2c1 are within error of each other in cell growth: 80 ± 22% for the first, 59.1 ± 8.1% for the second.

NC1(CCNC(=O)c2ccccc2)CCN(C(=O)c2ccccc2)CC1 and CCN1CCC(O)(/C=C/c2ccc(C)cc2)C(C(=O)/C=C/c2ccc(C)cc2)C1 (centres undefined) are within error of each other in cell growth: 118 ± 19% for the first, 98.5 ± 13% for the second.

CC[C@H](C)C(=O)O[C@H]1CCC=C2C=C[C@H](C)[C@H](CC[C@@H]3C[C@@H](O)CC(=O)O3)[C@H]21 and C=C1C(=O)OC2C1CC1OC2C(C)CCC/C(C)=C\CCC1(C)O (centres undefined) are within error of each other in cell growth: 135 ± 25% for the first, 115 ± 10% for the second.

Compared with CC[C@]1(O)C[C@H]2CN(CCc3c([nH]c4ccccc34)[C@@](C(=O)OC)(c3cc4c(cc3OC)N(C=O)[C@H]3[C@@](O)(C(=O)OC)[C@H](OC(C)=O)[C@]5(CC)C=CCN6CC[C@]43[C@@H]65)C2)C1, COc1ccc(OC)c(-c2cc(=O)c3c(OC)c(OC)c(OC)c(OC)c3o2)c1 is higher in cell growth: 27 ± 6% for the first, 128 ± 50% for the second.

Compared with Nc1nc(N)c2ncn(-c3ccccc3)c2n1, CC1(C)N=C(N)N=C(N)N1c1ccc(CCCCc2ccc(Cl)cc2Cl)cc1 is lower in cell growth: 162 ± 19% for the first, 51.5 ± 9.2% for the second.

NC1(C(=O)O)CCCC1 and CC(C)C1(Cl)CCC2C3(C)CCCC(C)(C(=O)O)C3CC(Cl)C2(Cl)C1Cl (centres undefined) are within error of each other in cell growth: 84.9 ± 15% for the first, 94.6 ± 30% for the second.

NCCSSCc1ccccc1CSSCCN and CN(C)CCCN1c2ccc3ccccc3c2Sc2cccc(Cl)c21 are within error of each other in cell growth: 109 ± 25% for the first, 104 ± 19% for the second.

CSc1ccc(NC(=O)CCl)cc1 and O=c1oc2cc(O)ccc2c2oc3cc(O)ccc3c12 are within error of each other in cell growth: 80.8 ± 14% for the first, 124 ± 31% for the second.

CCN(CC)c1ccc2cc3ccc(=[N+](CC)CC)cc-3oc2c1 and O=[N+]([O-])c1cc(C(F)(F)F)cc([N+](=O)[O-])c1CCl are within error of each other in cell growth: 45.5 ± 10% for the first, 38.4 ± 11% for the second.

For [Mo], the cell growth was 97% and 106%.
